Test results reported in publication PMC11062922 (Nature Chemical Biology, 2023).
Read-outs that look alike come from different tables or passages of the source.

Experiments:
ABL1 = tested on: ABL1; design: species or system human, MV4-11 + K-562 + COLO205 + SK-N-BE2 + OVCAR-8; conditions: read-out: apparent Kd, n = 1
ABL2 = tested on: ABL2; design: species or system human, MV4-11 + K-562 + COLO205 + SK-N-BE2 + OVCAR-8; conditions: read-out: apparent Kd, n = 1
BCR = tested on: BCR; design: species or system human, MV4-11 + K-562 + COLO205 + SK-N-BE2 + OVCAR-8; conditions: read-out: apparent Kd, n = 1
CLK1 = tested on: CLK1; design: species or system human, MV4-11 + K-562 + COLO205 + SK-N-BE2 + OVCAR-8; conditions: read-out: apparent Kd; compound concentrations:100 nM and 1000 nM (sheet 'Samples'); n = 1
CLK4 = tested on: CLK4; design: species or system human, MV4-11 + K-562 + COLO205 + SK-N-BE2 + OVCAR-8; conditions: read-out: apparent Kd; compound concentrations:100 nM and 1000 nM (sheet 'Samples'); n = 1
GAK = tested on: GAK; design: species or system human, MV4-11 + K-562 + COLO205 + SK-N-BE2 + OVCAR-8; conditions: read-out: apparent Kd, n = 1
LCK = tested on: LCK; design: species or system human, MV4-11 + K-562 + COLO205 + SK-N-BE2 + OVCAR-8; conditions: read-out: apparent Kd, n = 1
Q6ZSR9 = Q6ZSR9 (human, UniProt Q6ZSR9); design: species or system MV4-11 + K-562 + COLO205 + SK-N-BE2 + OVCAR-8; conditions: read-out: apparent Kd; compound concentrations:100 nM and 1000 nM (sheet 'Samples'); n = 1
Chain of Q6ZSR9 (Q6ZSR9 whole entry, looked up): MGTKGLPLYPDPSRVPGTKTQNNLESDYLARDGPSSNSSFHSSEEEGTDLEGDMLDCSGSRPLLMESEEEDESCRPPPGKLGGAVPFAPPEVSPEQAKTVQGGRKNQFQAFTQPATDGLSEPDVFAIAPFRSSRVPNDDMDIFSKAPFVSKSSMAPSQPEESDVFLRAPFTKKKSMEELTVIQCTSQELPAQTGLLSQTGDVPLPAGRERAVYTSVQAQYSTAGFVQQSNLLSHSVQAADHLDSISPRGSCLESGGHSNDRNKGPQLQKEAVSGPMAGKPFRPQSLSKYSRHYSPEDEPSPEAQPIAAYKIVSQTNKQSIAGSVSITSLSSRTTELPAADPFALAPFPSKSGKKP

RET = tested on: RET; design: species or system human, MV4-11 + K-562 + COLO205 + SK-N-BE2 + OVCAR-8; conditions: read-out: apparent Kd, n = 1
TNK1 = tested on: TNK1; design: species or system human, MV4-11 + K-562 + COLO205 + SK-N-BE2 + OVCAR-8; conditions: read-out: apparent Kd, n = 1
YES1 = tested on: YES1; design: species or system human, MV4-11 + K-562 + COLO205 + SK-N-BE2 + OVCAR-8; conditions: read-out: apparent Kd, n = 1
CSNK2A1;CSNK2A3 = tested on: CSNK2A1;CSNK2A3; design: species or system human, MV4-11 + K-562 + COLO205 + SK-N-BE2 + OVCAR-8; conditions: read-out: apparent Kd; compound concentrations:100 nM and 1000 nM (sheet 'Samples'); n = 1
CSNK2A2 = tested on: CSNK2A2; design: species or system human, MV4-11 + K-562 + COLO205 + SK-N-BE2 + OVCAR-8; conditions: read-out: apparent Kd; compound concentrations:100 nM and 1000 nM (sheet 'Samples'); n = 1
FYN = tested on: FYN; design: species or system human, MV4-11 + K-562 + COLO205 + SK-N-BE2 + OVCAR-8; conditions: read-out: apparent Kd; compound concentrations: 100 nM and 1000 nM (sheet 'Samples'), CATDS: 2.15624347754024E-2; n = 1
HCK = tested on: HCK; design: species or system human, MV4-11 + K-562 + COLO205 + SK-N-BE2 + OVCAR-8; conditions: read-out: apparent Kd, compound concentrations: 100 nM and 1000 nM (sheet 'Samples'), n = 1
RIPK2 = tested on: RIPK2; design: species or system human, MV4-11 + K-562 + COLO205 + SK-N-BE2 + OVCAR-8; conditions: read-out: apparent Kd, n = 1
PTK6 = tested on: PTK6; design: species or system human, MV4-11 + K-562 + COLO205 + SK-N-BE2 + OVCAR-8; conditions: read-out: apparent Kd, n = 1
RIPK3 = tested on: RIPK3; design: species or system human, MV4-11 + K-562 + COLO205 + SK-N-BE2 + OVCAR-8; conditions: read-out: apparent Kd, compound concentrations: 100 nM and 1000 nM (sheet 'Samples'), n = 1
[1] = compound concentrations:100 nM and 1000 nM (sheet 'Samples')

`Cl.Cn1c(=O)c(Cc2ccc(F)cc2F)cc2cnc(NC3CCOCC3)nc21` [RO3308757-001] showed a potency estimated from few doses (ABL1; [1]) of 1760 nM, a potency estimated from few doses (ABL2; [1]) of 513 nM and a potency estimated from few doses (BCR; [1]) of 477 nM. The potency estimated from few doses (CLK1) was 779 nM, the potency estimated from few doses (CLK4) was 1110 nM and the potency estimated from few doses (GAK; [1]) was 434 nM. The potency estimated from few doses (LCK; [1]) was 1220 nM, the potency estimated from few doses (Q6ZSR9) was 1840 nM and the potency estimated from few doses (RET; [1]) was 877 nM. It also gave a potency estimated from few doses (TNK1; [1]) of 177 nM and a potency estimated from few doses (YES1; [1]) of 805 nM.
In the case of `Cn1cc(-c2ccc3c(c2)CCN3C(=O)Cc2cccc(Cl)c2)c2c(N)ncnc21` [GSK2606590A], the potency estimated from few doses (ABL1; compound concentrations: 100 nM and 1000 nM (sheet 'Samples'), CATDS: 0.26932988266552799) is reported as 1720 nM.
`COc1cccc(-c2c[nH]c3c(N/N=C/c4ccncc4)ncnc23)c1` [GW814408X] showed a potency estimated from few doses (ABL1; [1]) of 1980 nM, a potency estimated from few doses (BCR; [1]) of 1150 nM and a potency estimated from few doses (CSNK2A1;CSNK2A3) of 920 nM. The potency estimated from few doses (CSNK2A2) was 237 nM.
`CC(C)c1nc(-c2cccc(NS(=O)(=O)c3c(F)cccc3F)c2F)c(-c2ccnc(Nc3ccc(N4CCOCC4)nc3)n2)s1` [GSK2008607A] was tested, and the potency estimated from few doses (ABL1; compound concentrations: 100 nM and 1000 nM (sheet 'Samples'), CATDS: 2.52520437406713E-2) was 706 nM, the potency estimated from few doses (ABL2; compound concentrations: 100 nM and 1000 nM (sheet 'Samples'), CATDS: 7.58086527625733E-2) was 101 nM and the potency estimated from few doses (BCR; compound concentrations: 100 nM and 1000 nM (sheet 'Samples'), CATDS: 3.4777380085243399E-2) was 355 nM. The potency estimated from few doses (FYN) was 1090 nM, the potency estimated from few doses (GAK; compound concentrations: 100 nM and 1000 nM (sheet 'Samples'), CATDS: 3.3626459583734003E-2) was 378 nM and the potency estimated from few doses (HCK; CATDS: 2.4637154538395101E-2) was 751 nM. It also gave a potency estimated from few doses (LCK; compound concentrations: 100 nM and 1000 nM (sheet 'Samples'), CATDS: 4.60457501367081E-2) of 215 nM, a potency estimated from few doses (RET; compound concentrations: 100 nM and 1000 nM (sheet 'Samples'), CATDS: 4.3035202568940403E-2) of 241 nM and a potency estimated from few doses (TNK1; compound concentrations: 100 nM and 1000 nM (sheet 'Samples'), CATDS: 8.7218482008179707E-2) of 82.7 nM. It also gave a potency estimated from few doses (YES1; compound concentrations: 100 nM and 1000 nM (sheet 'Samples'), CATDS: 2.6088425735390001E-2) of 653 nM.
`CC(=O)c1c(-c2ccncc2)[nH]c(-c2ccncc2)c1C` [GW493036X] gave a potency estimated from few doses (ABL2; [1]) of 482 nM, a potency estimated from few doses (BCR; [1]) of 277 nM and a potency estimated from few doses (CLK1) of 10.9 nM. The potency estimated from few doses (CLK4) was 1.62 nM and the potency estimated from few doses (RIPK2; [1]) was 1000 nM.
For `CNc1nccc(-c2c(-c3ccc(F)cc3)ncn2C2CCN(C)CC2)n1` [SB-222903], the potency estimated from few doses (ABL2; [1]) was 389 nM, the potency estimated from few doses (CLK1) was 808 nM and the potency estimated from few doses (RIPK2; [1]) was 433 nM.
`Nc1nc(N)c2nc(-c3ccccc3)[nH]c2n1` [SKF-12778] gave a potency estimated from few doses (CLK1) of 1150 nM, a potency estimated from few doses (CSNK2A1;CSNK2A3) of 1350 nM and a potency estimated from few doses (CSNK2A2) of 1100 nM. It also gave a potency estimated from few doses (PTK6; [1]) of 1150 nM and a potency estimated from few doses (YES1; [1]) of 1040 nM.
`CS(=O)(=O)Cc1ccc(Nc2nccc(-c3c(-c4cccc(NC(=O)c5c(F)cccc5F)c4)nn4ccccc34)n2)cc1` [GSK323543A] was tested, and the potency estimated from few doses (ABL2; compound concentrations: 100 nM and 1000 nM (sheet 'Samples'), CATDS: 7.35852808685315E-2) was 971 nM, the potency estimated from few doses (HCK; CATDS: 9.4870937315331097E-2) was 576 nM and the potency estimated from few doses (LCK; compound concentrations: 100 nM and 1000 nM (sheet 'Samples'), CATDS: 7.3424400867348402E-2) was 976 nM. It also gave a potency estimated from few doses (RET; compound concentrations: 100 nM and 1000 nM (sheet 'Samples'), CATDS: 0.14439255275757601) of 289 nM, a potency estimated from few doses (RIPK3; CATDS: 7.2905332862385097E-2) of 992 nM and a potency estimated from few doses (TNK1; compound concentrations: 100 nM and 1000 nM (sheet 'Samples'), CATDS: 0.144635692896082) of 288 nM. For the same molecule, the potency estimated from few doses (YES1; compound concentrations: 100 nM and 1000 nM (sheet 'Samples'), CATDS: 0.11796638249333601) was 395 nM.
Work on `Cn1cc(-c2ccc3c(c2)CCN3C(=O)Cc2cc(F)cc(C(F)(F)F)c2)c2c(N)ncnc21` [GSK2635225A] yielded a potency estimated from few doses (ABL1; compound concentrations: 100 nM and 1000 nM (sheet 'Samples'), CATDS: 0.14527180827686201) of 1130 nM and a potency estimated from few doses (ABL2; compound concentrations: 100 nM and 1000 nM (sheet 'Samples'), CATDS: 0.18446738219414099) of 647 nM.
For `Fc1cc(Cl)ccc1Nc1ccnc2cc(-c3ccc(CN4CCOCC4)o3)ccc12` [GW560109X], the potency estimated from few doses (ABL1; compound concentrations: 100 nM and 1000 nM (sheet 'Samples'), CATDS: 5.7871370068112001E-2) was 1200 nM, the potency estimated from few doses (ABL2; compound concentrations: 100 nM and 1000 nM (sheet 'Samples'), CATDS: 6.6885266429186699E-2) was 810 nM and the potency estimated from few doses (BCR; compound concentrations: 100 nM and 1000 nM (sheet 'Samples'), CATDS: 0.27388815671753503) was 66.4 nM. For the same molecule, the potency estimated from few doses (GAK; compound concentrations: 100 nM and 1000 nM (sheet 'Samples'), CATDS: 5.9630252923923099E-2) was 1100 nM, the potency estimated from few doses (HCK; CATDS: 5.4118184617509203E-2) was 1480 nM and the potency estimated from few doses (PTK6; compound concentrations: 100 nM and 1000 nM (sheet 'Samples'), CATDS: 6.7887281457167797E-2) was 780 nM. The potency estimated from few doses (RET; compound concentrations: 100 nM and 1000 nM (sheet 'Samples'), CATDS: 9.1999760709611106E-2) was 400 nM, the potency estimated from few doses (RIPK2; compound concentrations: 100 nM and 1000 nM (sheet 'Samples'), CATDS: 0.235092034784944) was 82.6 nM and the potency estimated from few doses (RIPK3; CATDS: 7.3765709446288102E-2) was 641 nM.
`Cc1cc(O)cc(C)c1/C=C/c1cncc(-c2nn[nH]n2)c1.Cl` [GW441806A] gave a potency estimated from few doses (ABL2; compound concentrations: 100 nM and 1000 nM (sheet 'Samples'), CATDS: 4.9411968087492097E-2) of 1050 nM, a potency estimated from few doses (HCK; CATDS: 5.4045361972082297E-2) of 799 nM and a potency estimated from few doses (PTK6; compound concentrations: 100 nM and 1000 nM (sheet 'Samples'), CATDS: 5.1044813253260601E-2) of 947 nM. It also gave a potency estimated from few doses (RIPK2; compound concentrations: 100 nM and 1000 nM (sheet 'Samples'), CATDS: 0.246510095033628) of 18 nM and a potency estimated from few doses (RIPK3; CATDS: 4.07522630784811E-2) of 2090 nM.
